# Compound activity (PubChem BioAssay)
# Only some compounds are listed: those with a hit (about 1.4% of all), similar ones and a draw of the others.
# uPA generation: inhibitors of cell surface uPA generation; cell surface uPA generation assay, qHTS; Potency, µM (top dose mostly 38.3 µM), inactives show at the top dose activity change, negative = inhibition, hits mostly inhibitors; 330,000 tested, 0.31% active; active means well fitted inhibition curve with a large enough effect; inconclusive means small, poorly fitted or top-dose-only effect; inactive means no such curve, though single readings can be large or run the other way; tested in mouse RAW 264.7 cells; further: potency means the concentration at half of the fitted maximal effect; on the % scale 0 is the no-effect control and ±100 the full control effect; nearly all actives have a fitted effect of over 55% in size
# Mm-Cpn inhibitor: inhibitors of Methanococcus maripaludis chaperonin TRiC (MmCpn); purified Mm-Cpn ATPase, ADP Transcreener TR-FRET; Potency, µM (top dose mostly 76.9 µM), inactives show at the top dose activity, negative = inhibition, usual class: inhibitors; 330,000 tested, 0.031% active; AID 504842; further: potency means the concentration at half of the fitted maximal effect; on the % scale 0 is the no-effect control and ±100 the full control effect; nearly all actives have a fitted effect of over 80% in size
#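 Purified archaeal chaperonin (25 nM final) was preincubated with compound for 10 min at 37°C, then ATP (10 uM final) was added for 30 min at 37°C in Tris pH 7.4/KCl/MgCl2/DTT buffer. ADP was quantified by HTRF Transcreener TR-FRET.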
# p53 reactivation: mutant p53 re-activation in reporter cells. Potency, µM (doses to about 92.2 µM), for inactives: top-dose activity change, positive = activation, most hits filed as activators. 320,000 tested, 0.063% active. H1299 p53-A138V BP100-luciferase reporter, luminescence, 24 h; further: potency means the concentration at half of the fitted maximal effect; % of control where 0% means no effect; nearly all actives have a fitted effect of over 45% in size
#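 H1299 (p53-null), stable ts p53-A138V + BP100-Luc; 1000 cells/well, Opti-MEM/10% FBS; cpd 4 pt, 1:5; 24 h, 37 deg C, 5% CO2; detection reagent 10 min RT; luminescence.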
# hERG WT inh: blocks the wildtype human KCNH2 potassium channel; Q12809; U2OS, BacMam KCNH2, thallium flux FluxOr; active compounds read low; activity change, % at 1.84 µM; 340,000 tested, 0.37% active; AID 720551;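 active means maximum activity change below -70%; inconclusive means maximum activity change between -70% and -50%; inactive means maximum activity change above -50%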; further: on the % scale 0 is the no-effect control and ±100 the full control effect
#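 U2OS cells transduced with wild-type KCNH2 virus are loaded with FluxOr dye for 45 min, and thallium flux is measured in kinetic reads before and after stimulation buffer. Rate constants are normalized to DMSO controls.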
# ASM inhibitor: human S-ASM enzyme inhibition; 340,000 tested, 0.006% active; Potency, µM (top dose mostly 57.5 µM), for inactives: at the highest dose activity change, negative = inhibition, most hits filed as inhibitors; AID 504937; placental ASM, HMU-PC fluorogenic substrate, 60 min; further: potency means the concentration at half of the fitted maximal effect
# Target sequence (P17405 47-631 limits assumed): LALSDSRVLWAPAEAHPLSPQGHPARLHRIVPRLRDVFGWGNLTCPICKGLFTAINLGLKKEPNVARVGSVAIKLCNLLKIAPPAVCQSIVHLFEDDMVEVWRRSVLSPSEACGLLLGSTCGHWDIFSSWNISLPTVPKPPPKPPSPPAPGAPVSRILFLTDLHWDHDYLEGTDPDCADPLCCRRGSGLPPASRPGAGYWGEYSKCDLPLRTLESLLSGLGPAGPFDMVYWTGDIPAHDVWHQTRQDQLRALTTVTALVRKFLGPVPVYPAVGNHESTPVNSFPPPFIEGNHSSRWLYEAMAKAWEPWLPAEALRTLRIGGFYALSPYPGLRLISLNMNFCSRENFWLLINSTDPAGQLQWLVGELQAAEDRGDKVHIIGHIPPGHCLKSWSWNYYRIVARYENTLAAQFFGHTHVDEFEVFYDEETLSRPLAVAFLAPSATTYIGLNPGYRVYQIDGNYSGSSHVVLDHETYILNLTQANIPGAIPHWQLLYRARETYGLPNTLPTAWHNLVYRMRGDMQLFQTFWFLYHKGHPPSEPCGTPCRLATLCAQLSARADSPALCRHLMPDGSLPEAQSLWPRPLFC
#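 Fluorogenic HMU-PC substrate (9 uM final) is turned over by placental ASM in 60 min at 37 C after a 10 min compound preincubation. Reaction ended by alkaline stop (pH 10), with fluorescence read at 386/447 nm.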
# KCNH2 3.1 block: blocks the human KCNH2 3.1 channel isoform | 340,000 tested, 0.95% active | activity change, % (tested at about 1.8 µM) | U2OS KCNH2 3.1, thallium flux FluxOr; active compounds read low;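 active means maximum activity change below -70%; inconclusive means maximum activity change from -70% to -50%; inactive means maximum activity change above -50%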;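 further: thallium influx rate constant from kinetic fluorescence after stimulation buffer; on the % scale 0 is the no-effect control and ±100 the full control effect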
#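 We transduce U2OS cells with the mutant 3.1 virus, culture them overnight, load FluxOr with Red40 quencher for 45 min, then add stimulation buffer and read kinetically for 2 min to derive a normalized rate constant.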
# The depositor's hits bear a star; i = inactive; ? = inconclusive; . = not tested or not shown; ! = a repeat was not active; [ ] = another dose, or the depositor's remark. Unless noted, the call rests on the fitted dose curve; in most records, active means well fitted curve in the direction sought with a large enough effect; inconclusive means small, poorly fitted or top-dose-only effect, or another doubt; inactive means no such curve, though single readings can be large; an effect the other way counts as inactive or inconclusive.
SMILES,uPA generation,Mm-Cpn inhibitor,p53 reactivation,hERG WT inh,ASM inhibitor,KCNH2 3.1 block
OC(COc1ccc(Br)cc1)CN1CCC(Cc2ccccc2)CC1 (stereo not given),-17.7%,-2.4%,-6.9%,-116.9*,-0.7%,-104.4*
O=C(CCS(=O)(=O)c1ccc(Br)cc1)NCCC1=CCCCC1,-5.3%,-2.4%,3.6%,18.9,1.7%,-13.3
NS(=O)(=O)c1ccc(CCNC(=O)CSc2nc3c(sc(=S)n3-c3ccccc3)c(=O)[nH]2)cc1,.,.,.,3.4,.,0.2
COc1ccc(S(=O)(=O)NCc2ccccn2)cc1C,.,.,.,0.5,.,3.0
Cc1cc(NS(=O)(=O)c2cn(C)nc2C)no1,2.0%,0.7%,.,-135.1*,5.6%,-1.6
Cc1ccc(NC(=O)c2ccc3c(c2)S(=O)(=O)c2ccccc2C3=O)cc1S(=O)(=O)N1CCOCC1,-3.7%,-2.8%,-3.8%,-136.3*,-8.3%,-190.4*
COc1cc2cc(C(=O)N3CCOCC3)cc(-c3ccc(C)cc3)c2cc1OC,4.47µM*,-1.2%,-3.0%,.,-12.3%,4.7
CC1CC(C)CN(S(=O)(=O)c2ccc(C(=O)NNC(=O)c3ccccc3F)cc2)C1 (stereo not given),-0.1%,-0.4%,-4.4%,-8.2,0.3%,10.6
CN1CCN(c2ccc(NC(=O)COc3ccccc3)cc2Cl)CC1,-6.8%,-2.0%,.,21.7,3.1%,-33.2
CCC1(C)NC(=O)N(CC(=O)Nc2cc(C)on2)C1=O (stereo not given),-14.8%,-0.6%,-1.0%,-10.7,2.6%,5.6
COc1ccc(/C=N/NS(=O)(=O)c2ccccc2)cc1OS(=O)(=O)c1ccccc1,-8.2%,0.8%,2.1%,-17.3,-2.6%,8.9
CCN(c1ccccc1)S(=O)(=O)c1ccc(Cl)c(NC(=O)CSc2nc(N)cc(=O)[nH]2)c1,.,.,.,-7.3,.,-2.3
COc1ccccc1C1=CC(=O)C[C@H](c2ccc(Cl)cc2)C1,-16.0%,0.4%,-10.0%,-9.4,-2.1%,-17.2
c1ccc(Cc2cc[n+](Cc3ccccn3)cc2)cc1,-4.1%,0.8%,-0.2%,-2.3,-2.7%,5.5
Cn1cc(C(=O)N/N=C/C(Br)=C/c2ccccc2)ccc1=O,5.62µM*,-1.1%,?,11.4,-4.9%,3.9
Cc1ccc(S(=O)(=O)N(C)c2ccc(OCC(=O)OCc3nnc(-c4ccccc4)o3)cc2)cc1,-0.7%,.,.,68.5,0.0%,-88.4*
COc1cc(OC)c2c(-c3ccccc3)cc(=O)oc2c1C(CCN1CCOCC1)c1ccc2c(c1)OCO2 (stereo not given),?,0.4%,-4.1%,1.0,-4.5%,-32.2
CN(Cc1cc(Cl)cc(Cl)c1)[C@H]1C[C@H]2c3[nH]c4ccccc4c3CCN2C(=O)[C@H]1CO,.,.,.,-0.6,.,-22.2
COc1cc2c(cc1OC)C(c1ccc(Br)cc1)CC(=O)N2 (stereo not given),24.6%,1.1%,-25.4%,-126.5*,-6.9%,2.1
CN1CCN(c2ccc(NC(=S)NC(=O)c3cccc4c(Br)cccc34)cc2)CC1,0.3%,-1.6%,12.2%,-36.5,-5.7%,-82.7*
CC(C)(C)c1ccc(S(=O)(=O)NCC(=O)Nc2ccc(-c3nc4ccccc4s3)cc2)cc1,-0.9%,-0.8%,?,0.8,9.7%,-4.0
O=C(CSc1n[nH]c(-c2ccccn2)n1)Nc1cccc(Cl)c1,-15.3%,2.9%,?,2.4,-5.9%,-70.2*
CC(=O)Nc1ccc(OCC(O)CN2CCN(c3cc(Cl)ccc3C)CC2)cc1 (stereo not given),.,0.4%,-0.8%,-0.3,-0.6%,11.3
c1ccc2[nH]c(NCc3ccc4c(c3)OCO4)nc2c1,-11.3%,-0.1%,11.1%,-125.9*,1.8%,-11.2
COc1ccc(-c2cc(C(=O)N3CCOCC3)c3ccccc3n2)cc1OC,-5.0%,-1.2%,-2.2%,-9.4,43.6%,-10.4
SMILES,uPA generation,Mm-Cpn inhibitor,p53 reactivation,hERG WT inh,ASM inhibitor,KCNH2 3.1 block
CCCC(=O)N1CCN(c2ccc(NC(=O)c3cccs3)cc2Cl)CC1,3.9%,1.1%,-2.8%,-5.6,-3.0%,7.3
CN(CC1CCCO1)S(=O)(=O)c1ccc(C(=O)Nc2ccccc2F)cc1 (stereo not given),1.7%,.,.,5.3,-1.5%,.
Nc1nc(CN2CCN(c3ccccn3)CC2)nc(Nc2ccc(Cl)cc2)n1,-6.1%,0.5%,-0.4%,-104.1*,-2.3%,-21.3
CCN(CC)C(=O)C1=C(C)N(Cc2ccc(OC)cc2)C(=O)C(CC(=O)NCc2cccc3ccccc23)C1 (stereo not given),.,.,.,24.1,.,-0.3
C=CCN=c1scc(-c2ccccc2)n1/N=C/c1ccccn1,0.398µM*!,-3.4%,?,2.5,-3.0%,-9.7
O=C(/C=C/c1ccc2c(c1)OCO2)c1ccccn1,-8.7%,-4.1%,31.6µM*,-0.3,8.1%,-2.9
O=C(NCC(=O)N1CCCCC1)c1sc2ccccc2c1Cl,-9.6%,-1.7%,?,3.2,2.8%,24.4
COc1ccccc1Nc1nc(N)nc(CN2CCN(Cc3ccc4c(c3)OCO4)CC2)n1,1.3%,0.8%,1.8%,-48.5,-0.7%,-110.4*
Cc1ccc2cc(C)c(SCC(=O)Nc3ccc(S(=O)(=O)N4CCCC4)cc3)nc2c1,1.1%,?,1.0%,-11.7,-0.2%,-99.8*
O=C(CN1CCCC1)Nc1c(Cl)cccc1Cl,5.9%,-0.4%,.,1.7,-1.4%,9.1
CN(C)c1ccc(/C=C2\C(=N)N3C(=NC2=O)Sc2cc(S(C)(=O)=O)ccc23)cc1,.,0.3%,-1.3%,.,.,.
CCOc1ccc2nc(NC(=O)CN3CCC(n4nnc5cc(F)ccc54)CC3)sc2c1,-12.5%,-6.1%,-28.7%,-9.7,-8.4%,-89.4*
Nc1nc(=S)c2ncn(C3OC(CO)CC3O)c2[nH]1 (stereo not given),-5.2%,.,.,6.1,2.3%,5.8
CCCN(CCC)CCNC(=O)CCC(=O)Nc1ccc2nc(N3CCOCC3)cc(C)c2c1,-11.8%,-7.1%,11.2%,3.1,i,-173.6*
CC1CCCC(C)N1C(=O)COC(=O)c1cc(=O)[nH]c2ccccc12 (stereo not given),-0.5%,-1.2%,?,-0.8,18.9%,4.1
